Screens (PubChem)
GLD-1 RNA inh: GLD-1/TGE RNA complex disruptors, primary screen, biochemical, fluorescence polarization | purified GLD-1 + fluorescein TGE RNA | inhibition, % at 5.96 µM | hit rate 0.44% among 320,000;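 active = percent inhibition above a per-plate cutoff, the plate mean of test compounds plus 3 SD, cut at about 30% in these data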;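 note: 0% = DMSO wells with GLD-1 and probe and 100% = wells lacking GLD-1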
Target sequence (Q17339 whole entry, looked up): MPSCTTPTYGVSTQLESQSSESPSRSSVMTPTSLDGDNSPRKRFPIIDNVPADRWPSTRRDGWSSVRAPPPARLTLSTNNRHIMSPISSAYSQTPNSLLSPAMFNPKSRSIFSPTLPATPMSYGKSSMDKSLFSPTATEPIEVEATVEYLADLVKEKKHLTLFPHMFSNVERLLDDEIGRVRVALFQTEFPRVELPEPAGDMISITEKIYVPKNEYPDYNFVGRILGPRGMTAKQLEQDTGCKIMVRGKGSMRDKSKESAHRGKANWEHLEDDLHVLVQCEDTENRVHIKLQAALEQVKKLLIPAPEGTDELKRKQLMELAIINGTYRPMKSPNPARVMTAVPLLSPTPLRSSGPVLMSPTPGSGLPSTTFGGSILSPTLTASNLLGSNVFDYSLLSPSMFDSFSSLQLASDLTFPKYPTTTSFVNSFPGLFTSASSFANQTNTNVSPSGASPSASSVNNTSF
MEX-5 binding: MEX-5 zinc finger RNA-binding disruptors – biochemical, C. elegans, fluorescence polarization, MLPCN library, primary screen | Zinc finger protein mex-5 (Caenorhabditis elegans), Q9XUB2 | hit rate 0.38% among 300,000 | activity score (negative = inhibition of binding), % at 10 µM | MEX-5/FITC-TCR2 RNA binding; active compounds read low;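 active = inhibition past about -25% in most replicates, and total fluorescence under double the plate's negative control median, limit read from the data; inconclusive = replicates evenly split on the limit, or fluorescence at least double controls; inactive = too little inhibition in most replicates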;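 note: 0% = DMSO and -100% = 5 µM competing unlabeled TCR2 RNA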
E coli Lon inh: inhibitors of E. coli Lon protease, primary screen, biochemical, fluorescence polarization; P0A9M0; purified E. coli Lon protease; hit rate 0.42% among 360,000; inhibition, % at 7.94 µM; in the data active = inhibition above about 13%, passing the limit was not always enough;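 note: 0% = enzyme with probe and DMSO and 100% = no enzyme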
MCL1 BIM primary: inhibitors of MCL1 binding to BIM-BH3, primary screen, biochemical, fluorescence polarization. Induced myeloid leukemia cell differentiation protein Mcl-1 (Homo sapiens), Q07820. inhibition, % at 10.9 µM. GST-MCL1 / FITC-Bim-BH3 fluorescence polarization. hit rate 0.68% among 320,000;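 active = inhibition above the mean inhibition of all tested compounds plus 3 SD, set per campaign, cut at about 40% in these data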;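 note: 0% = DMSO wells and 100% = unlabeled Bim-BH3 peptide control; higher means more loss of mP so more displacement of Bim peptide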
Bcl-xL primary: inhibitors of human Bcl-xL, primary screen, biochemical, fluorescence polarization, HTS | Bcl-2-like protein 1 (Homo sapiens), Q07817 | GST-Bcl-xL / FITC-Bim BH3 peptide fluorescence polarization | inhibition, % at 10.9 µM | hit rate 0.7% among 320,000;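 active = inhibition above the mean of all tested compounds plus 3 SD, cutoff set per campaign, cut at about 30% in these data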;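 note: 0% = DMSO wells and 100% = unlabeled Bim-BH3 peptide competitor; inhibitors lower millipolarization by displacing the labeled peptide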
Target sequence (Q07817 whole entry, looked up): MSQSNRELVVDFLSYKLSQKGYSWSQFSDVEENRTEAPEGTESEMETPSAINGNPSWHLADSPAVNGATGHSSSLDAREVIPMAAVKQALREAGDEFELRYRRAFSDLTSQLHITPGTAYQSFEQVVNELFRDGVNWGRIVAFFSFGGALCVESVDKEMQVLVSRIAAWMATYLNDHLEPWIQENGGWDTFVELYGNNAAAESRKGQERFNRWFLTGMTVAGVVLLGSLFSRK
Bcl-xL conf: Bcl-xL inhibitors blocking Bim BH3 binding, confirmation, counter-screen for MCL1 inhibitor project, biochemical, fluorescence polarization; shares compounds with MCL1 BIM primary; hit rate 54% among 1,700; inhibition, % at 10.9 µM; GST-Bcl-xL / FITC-Bim BH3 peptide FP binding;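 active = inhibition above a cutoff equal to the mean inhibition of all tested compounds plus 3 SD, cut at about 30% in these data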;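 note: 0% = DMSO wells and 100% = unlabeled Bim BH3 control peptide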
MCL1 inh confirm: inhibitors of MCL1 binding to BIM-BH3, confirmation, biochemical, fluorescence polarization, triplicate | GST-MCL1 / FITC-Bim-BH3 fluorescence polarization | shares compounds with MCL1 BIM primary | inhibition, % at 10.9 µM | hit rate 61% among 1,700;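 active = inhibition above the average of all tested compounds plus 3 SD, cut at about 40% in these data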;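 note: 0% = DMSO wells and 100% = unlabeled Bim-BH3 control peptide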
An asterisk follows results filed as active. Hits are enriched below; roughly 1.4% of the tested compounds scored in any of these assays.

For CC(=O)c1c(C(C)=O)c(C)n(-c2cccc([N+](=O)[O-])c2)c1C the results were GLD-1 RNA inh 1.2, MEX-5 binding -0.8, E coli Lon inh -5.3, MCL1 BIM primary 8.3 and Bcl-xL primary 4.7.
`Cc1ccc(S(=O)(=O)NNC(=S)Nc2ccc(Cl)cc2)cc1` gave GLD-1 RNA inh 0.5, MEX-5 binding -3.0, E coli Lon inh -2.2, MCL1 BIM primary -6.7 and Bcl-xL primary -5.5.
Screening CC(OC(=O)c1cc2ccccc2cc1O)C(=O)Nc1ccc(S(N)(=O)=O)cc1 (configuration not stated) returned GLD-1 RNA inh 3.9, MEX-5 binding -3.4, E coli Lon inh -9.2, MCL1 BIM primary -3.6 and Bcl-xL primary -3.0.
Screening CN(C)CCn1c(=O)n(Cc2ccccc2)c(=O)c2c3c(sc21)CCCCC3 returned GLD-1 RNA inh 2.9, MEX-5 binding 0.0, E coli Lon inh -1.4, MCL1 BIM primary 10.6 and Bcl-xL primary 6.6.
`COc1cc2cc(C)c(SCC(=O)N3CCOCC3)nc2cc1OC` gave GLD-1 RNA inh 32.9*, MEX-5 binding 2.0, E coli Lon inh -3.5, MCL1 BIM primary 56.1*, Bcl-xL primary 52.5*, Bcl-xL conf 9.8 and MCL1 inh confirm 15.9.
`O=C(COc1ccccc1Cc1ccccc1)NCCCN1CCOCC1` gave GLD-1 RNA inh 4.0, MEX-5 binding 2.9, E coli Lon inh 0.5, MCL1 BIM primary 6.1 and Bcl-xL primary 0.9.
Screening COc1cc(Cl)c(C)cc1NC(=O)CSc1sc2c(O)cc(=O)[nH]c2c1C#N returned GLD-1 RNA inh 0.5, MEX-5 binding 0.9, E coli Lon inh -18.2, MCL1 BIM primary 42.7*, Bcl-xL primary 11.9, Bcl-xL conf 11.2 and MCL1 inh confirm 13.6.
`COc1ccc(NC(=O)c2cccc(S(=O)(=O)N3CCc4ccccc43)c2)cn1` gave GLD-1 RNA inh 49.5*, MEX-5 binding -6.6, E coli Lon inh 1.1, MCL1 BIM primary 60.4*, Bcl-xL primary 60.7*, Bcl-xL conf 45.6* and MCL1 inh confirm 57.9*.
`NC(=O)COc1ccc(-n2cnnn2)cc1` gave GLD-1 RNA inh -2.5, MEX-5 binding -1.2, E coli Lon inh 1.2, MCL1 BIM primary 30.0 and Bcl-xL primary 5.8.
CCOC(=O)/C(C#N)=C/c1cc2cc(C)c(C)cc2nc1Cl was read as GLD-1 RNA inh -9.2, MEX-5 binding -3.0, E coli Lon inh -14.7, MCL1 BIM primary -10.6 and Bcl-xL primary -4.1.
Screening Clc1ccc(CN(Cc2ccc(Cl)cc2)c2nn[nH]n2)cc1 returned GLD-1 RNA inh 2.0, MEX-5 binding 0.2, E coli Lon inh -3.5, MCL1 BIM primary 4.7 and Bcl-xL primary 5.5.
Clc1ccc(-c2cn3nc4c(nc3n2)CCCC4)cc1 was read as GLD-1 RNA inh 81.5*, MEX-5 binding 0.8, E coli Lon inh 6.1, MCL1 BIM primary 106.5*, Bcl-xL primary 103.6*, Bcl-xL conf 76.5* and MCL1 inh confirm 89.4*.
Screening CC1CCN(c2ccc3c(c2)S(=O)(=O)c2cccc(C(=O)NCc4cccc(F)c4)c2C3=O)CC1 returned GLD-1 RNA inh 162.0*, E coli Lon inh -85.9, MCL1 BIM primary 68.4*, Bcl-xL primary 26.9, Bcl-xL conf -28.5 and MCL1 inh confirm -52.1.
`Cc1cc[n+](-c2[nH]c(=O)sc2/C=N/N=C(\[O-])CCn2c3ccccc3c3ccccc32)cc1` gave GLD-1 RNA inh 21.8, E coli Lon inh 8.8, MCL1 BIM primary 49.0*, Bcl-xL primary 26.8, Bcl-xL conf 18.8 and MCL1 inh confirm 50.1*.
`COC(=O)NNC(=S)Nc1ccc(Br)cc1` gave GLD-1 RNA inh -0.3, MEX-5 binding -2.1, E coli Lon inh -9.9, MCL1 BIM primary 1.7 and Bcl-xL primary 6.3.
Screening CCN1C=CC2=C(C#N)C(N)C(C#N)(C#N)C(c3ccccc3C(F)(F)F)C2C1 (configuration not stated) returned GLD-1 RNA inh 76.3*, MEX-5 binding -32.5*, E coli Lon inh 5.3, MCL1 BIM primary 109.7*, Bcl-xL primary 105.8*, Bcl-xL conf 49.9* and MCL1 inh confirm 63.6*.
CC(C)Cc1nnc(NC(=O)CCC(=O)N2CCN(c3ccccn3)CC2)s1 was read as GLD-1 RNA inh -0.9, MEX-5 binding -1.1, E coli Lon inh 4.5, MCL1 BIM primary -11.6 and Bcl-xL primary -10.1.
Screening CC(=O)N1N=C(c2ccc(C)cc2)CC1c1ccco1 (configuration not stated) returned GLD-1 RNA inh -0.5, MEX-5 binding 2.8, E coli Lon inh 4.9, MCL1 BIM primary -9.1 and Bcl-xL primary -2.0.
Screening COCCCNC(=O)/C(C#N)=C/c1c(N2CCN(c3ccccc3)CC2)nc2c(C)cccn2c1=O returned GLD-1 RNA inh 23.2, MEX-5 binding -5.2, E coli Lon inh 22.2, MCL1 BIM primary 98.5*, Bcl-xL primary 91.4*, Bcl-xL conf 37.1* and MCL1 inh confirm 40.8*.
Screening Cc1cc(C)c2nc(N3C(=O)C(O)=C(C(=O)c4ccco4)C3c3ccco3)sc2c1 (configuration not stated) returned GLD-1 RNA inh -1.7, MEX-5 binding -0.2, E coli Lon inh -1.6, MCL1 BIM primary 31.1 and Bcl-xL primary 7.9.
Screening CN(c1ncc(C(F)(F)F)cc1Cl)N1C(=O)C2ONC3(C(=O)CC(C)(C)CC3=O)C2C1=O (configuration not stated) returned GLD-1 RNA inh 14.8, MEX-5 binding -16.0, E coli Lon inh 14.8, MCL1 BIM primary 5.8 and Bcl-xL primary 3.4.
For Cc1ccc(C(=O)NCc2ccc(N3CCN(C)CC3)cc2)cc1C the results were GLD-1 RNA inh -8.7, MEX-5 binding -0.5, E coli Lon inh -1.4, MCL1 BIM primary 11.0 and Bcl-xL primary 3.0.
`CNC(=O)c1ccsc1NC(=O)CN1C(=O)CCC1=O` gave GLD-1 RNA inh 147.9*, MEX-5 binding 1.1, E coli Lon inh -0.7, MCL1 BIM primary 154.6*, Bcl-xL primary 144.1*, Bcl-xL conf 14.3 and MCL1 inh confirm 9.6.
Screening O=C(O)CC/C(=C\c1ccc(Cl)c([N+](=O)[O-])c1)c1nc2ccccc2s1 returned GLD-1 RNA inh -8.5, MEX-5 binding 2.0, E coli Lon inh 1.5, MCL1 BIM primary 6.1 and Bcl-xL primary 8.2.
O=C(c1nc2ccc(Cl)cn2c1CN1CCC[C@H]1CO)N1CCCCCCC1 was read as GLD-1 RNA inh 25.5, MEX-5 binding -23.0, E coli Lon inh 12.0, MCL1 BIM primary 65.9*, Bcl-xL primary 60.5*, Bcl-xL conf 55.1* and MCL1 inh confirm 68.6*.
`c1ccc(CN(Cc2ccccc2)c2nn[nH]n2)cc1` gave GLD-1 RNA inh -8.7, MEX-5 binding -0.8, E coli Lon inh -4.3, MCL1 BIM primary 45.9*, Bcl-xL primary 3.7, Bcl-xL conf 4.0 and MCL1 inh confirm 7.5.
Screening Cc1nn(-c2ccccc2)c(Cl)c1/C=N/O returned GLD-1 RNA inh 0.1, MEX-5 binding -2.6, E coli Lon inh -3.4, MCL1 BIM primary 119.4*, Bcl-xL primary 5.6, Bcl-xL conf 4.2 and MCL1 inh confirm 8.9.
